About 2,800 (0.88%) of roughly 320,000 compounds were called active. The list comes from a sample in which actives are over-represented; it also holds similar structures and randomly drawn compounds. Unmarked numbers belong to inactive results.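 How the source made its calls: active means inhibition above the mean inhibition of all tested compounds plus 3 SD, computed separately for each screening campaign (cut at about 15% in these data); inactive means the rest.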

The target of this test is Serine/threonine-protein phosphatase PP1-alpha catalytic subunit (Homo sapiens) (UniProt P62136). The test can be described thus: inhibition of human PP1 catalytic subunit – biochemical, fluorescence, OMFP substrate, single point, counter-screen for PP5 inhibitor project, primary screen (AID 2235). Conditions: purified PP1alpha, at 6.7 µM, stronger effect = higher value.
Sequence of Serine/threonine-protein phosphatase PP1-alpha catalytic subunit (Homo sapiens) (P62136 whole entry, looked up): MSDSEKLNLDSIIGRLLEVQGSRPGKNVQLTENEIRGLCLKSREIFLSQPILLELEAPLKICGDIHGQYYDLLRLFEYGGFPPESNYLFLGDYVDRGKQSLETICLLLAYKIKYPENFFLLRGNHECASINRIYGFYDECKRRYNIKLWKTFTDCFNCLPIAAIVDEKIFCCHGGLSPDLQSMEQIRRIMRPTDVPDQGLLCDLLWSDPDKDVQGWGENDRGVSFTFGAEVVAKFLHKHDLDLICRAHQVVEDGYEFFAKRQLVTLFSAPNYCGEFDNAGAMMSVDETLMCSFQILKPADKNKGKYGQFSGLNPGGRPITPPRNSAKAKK
A word on the inhibition: it is the drop in the measured response relative to a control, in per cent. On to `OC(CNCCc1ccc(Cl)cc1Cl)COc1ccccc1` (stereo not drawn), for which the inhibition is 10.6%. The same measure for `CCCN(CCC)CCCNC(=O)CNC(=O)c1nn(-c2ccc(OC)cc2)c(=O)c2ccccc12`: -4.54%. In the case of `CCOc1ccc(N(CC(=O)Nc2cccc(OC)c2)S(C)(=O)=O)cc1`, the inhibition is -2.47%. The result for `Cc1cccc2cc(CN(Cc3ccc4c(c3)OCO4)Cc3nnnn3C3CCCC3)c(=O)[nH]c12` reads -2.51%; that for `FC(F)(F)c1nc(-c2ccccc2)ncc1-c1nnnn1-c1ccccc1`, 0.75%. Regarding `Cc1cccc2cc(CN(Cc3cccs3)C(=S)NCc3ccco3)c(=O)[nH]c12`, the inhibition was 16.9% (active). On to `Cc1ccc(N2C(=O)C3N=NN(CC(=O)N4N=C(c5cccc6ccccc56)CC4c4ccccc4)C3C2=O)cc1` (stereo not drawn), for which the inhibition was 29.8% (active). Regarding `Cc1ccc(NC(=O)COc2ccc(/C=C3/NC(=O)NC3=O)cc2)cc1`, the inhibition is 19.3% (active). The result for `CC(=O)Nc1ccc(NC(=O)CSc2nnc(C3CC3)n2-c2ccccc2)cc1` reads -2.45%; that for `C=CCn1c(SCc2ccc(C(=O)NCCO)cc2)nc2ccccc2c1=O`, 2.26%.

For the molecule `O=C(Nc1ccc(F)cc1)N1CCCC(c2nc3c(nnn3Cc3ccccc3Cl)c(=O)[nH]2)C1` (stereo not drawn), the inhibition was 4.93%.

Take `CC(=O)Nc1ccc(S(=O)(=O)NC(C)C(=O)OCC(=O)NC2CCCC2)cc1` (stereo not drawn): the inhibition is -2.23%. The result for `O=C(CCCN1C(=O)/C(=C/c2ccccc2)SC1=S)Nc1ccc(O)cc1` reads 1.67%; that for `CC(=O)Nc1cccc(C(=O)OCC(=O)Nc2nnc(-c3ccccc3)o2)c1`, 0.85%; that for `COc1ccc2nc(Nc3nc(-c4ccncc4)cs3)sc2c1`, 15.7% (active). The same measure for `CCOc1cc(C)ccc1OCc1nnc(SCC(=O)Nc2cccc(C(=O)O)c2)n1-c1ccccc1`: -6.28%. The same measure for `COCCNC(=O)C1CCN(C(=O)C2CC(=O)N(c3ccc(C)cc3)C2)CC1` (stereo not drawn): -0.32%; for `O=C(CC(c1ccccc1)c1cc(Cl)ccc1O)NCCN1CCOCC1` (stereo not drawn): -1.01%. On to `Cc1ccc2cc(CCNC(=O)c3c(-c4ccccc4Cl)noc3C)c(=O)[nH]c2c1`, for which the inhibition is 57.5% (active). The same measure for `c1ccc(-c2cc(-c3ccccc3)[nH]n2)cc1`: 2.76%. With `O=C(c1ccc(Cl)nc1)N1CCN(S(=O)(=O)c2ccc3c(c2)OCCO3)CC1`, the inhibition is 1.34%. Regarding `COc1cccc(C2Nc3cccc4cccc(c34)N2)c1`, the inhibition was 3.61%. The result for `CCOc1cc(NC(=S)NCCCOC)c(OCC)cc1NC(=O)c1ccco1` reads -3.32%. The same measure for `CN1CCN(c2ccc(CNS(=O)(=O)c3cccc(F)c3)cc2)CC1`: -3.01%. On to `C[C@H](NC(=O)[C@@H]1Cc2ccccc2CN1C(=O)OC(C)(C)C)C(=O)NC1CCCC1`, for which the inhibition was -1.9%. The result for `CCOc1ccc(C(=O)Nc2ccc(S(=O)(=O)NCC3CCCO3)cc2)cc1OCC` (stereo not drawn) reads -1.6%; that for `COc1ccc(C(C(=O)NC2CCCCC2)N(C(=O)Cc2c[nH]c3ccccc23)c2ccccc2)cc1OC` (stereo not drawn), 2.63%; that for `NS(=O)(=O)c1cccc(NC(=O)CN2CCCc3ccccc32)c1`, -0.85%.

For the molecule `Cc1ccc(C)c(Cn2cnc3c(oc4ccccc43)c2=O)c1`, the inhibition was 1.24%. The same measure for `Cc1cc(C)nc(N/N=C/c2c(CO)cnc(C)c2O)n1`: 1.96%. As for `COc1ccc(NS(=O)(=O)c2ccc(C)c(C(=O)NCC(c3cccs3)N3CCOCC3)c2)cc1` (stereo not drawn), the inhibition was -0.23%.

Consider `Cc1ccc(-c2cc(C(=O)NCc3cn(C)nc3C)c3cc(Br)ccc3n2)cc1`, for which the inhibition is 15.4% (active). The result for `CON(C)S(=O)(=O)c1ccc2c(c1)NC(=O)C1CCCN21` (stereo not drawn) reads 5.21%; that for `Cc1cc(N2C(=O)C(=O)/C(=C(/O)c3ccccc3)C2c2cccc(Br)c2)no1` (stereo not drawn), -4.18%. With `CCOC(=O)COn1c(=O)c(-c2ccc(OCC)cc2)[n+]([O-])c2ccccc21`, the inhibition is -1.29%. The same measure for `Cc1ccccc1/[N+]([O-])=C/c1ccncc1`: -3.82%; for `COc1ccc(CN(C)C(=O)c2cc(-c3ccc(C)cc3C)nc3ccccc23)c(OC)c1OC`: 1.42%. In the case of `COc1ccc(N2C(=O)C(CC(=O)Nc3ccccc3)N(Cc3ccc(OC)c(OC)c3)C2=O)cc1` (stereo not drawn), the inhibition was -2.83%. The same measure for `CCOC(=O)C1=C(O)/C(=C/c2ccc(OCC(=O)Nc3ccc(C)cc3)cc2)N=C1C`: 15.1%. The result for `COc1ccc(OC(C)C(=O)Nc2cccnc2)cc1` (stereo not drawn) reads 3%; that for `O=C1C(=O)N(CC2COc3ccccc3O2)c2ccccc21` (stereo not drawn), 18.4% (active); that for `CN(C(=O)COC(=O)c1nc(Cl)ccc1Cl)C1CCS(=O)(=O)C1` (stereo not drawn), -2.63%. The same measure for `CCOc1cccc(-c2nn3c(-c4ccccn4)nnc3s2)c1`: 16.3% (active); for `Cc1onc(-c2ccccc2Cl)c1C(=O)NCCn1ccc2ccccc21`: 0.26%; for `N#Cc1c(-c2ccccc2)nc(SCc2ccc([N+](=O)[O-])cc2)[nH]c1=O`: 9.45%. As for `Cc1ccc2c(Cl)c(C(=O)Nc3nn[nH]n3)sc2c1`, the inhibition was 10.3%. The same measure for `Cc1ccc([C@@H]2CC=C(C(=O)O)[C@H](c3cccc(Cl)c3)N2S(=O)(=O)c2ccc(C)cc2)cc1`: 5.69%; for `O=C(CN1C(=O)NC(Cc2ccccc2)(Cc2ccccc2)C1=O)NCC1CCCCC1`: -3.39%; for `Cc1ccc(OCC(=O)Nc2ccc(-c3nnc(-c4ccco4)o3)cc2)cc1`: 24.5% (active). The result for `CCCCC(=O)Nc1ccc(C(=O)Nc2cc(C(F)(F)F)ccc2Cl)cc1` reads 1.1%. Turning to `C#CCOCCOCCOCCNc1nc(N2CCN(C(=O)CCCCCCCCCCNC(=O)[C@H](CCCCN)n3cc(C)nn3)CC2)nc(N2CCN(C(=O)CCCCCCCCCCNC(=O)[C@H](CO)n3cc(CCCSC)nn3)CC2)n1`, the inhibition is 64.8% (active).

Regarding `COCCN(CCOC)S(=O)(=O)c1ccc(/C(O)=C(\C#N)c2nc3ccccc3[nH]2)cc1`, the inhibition was -3.73%. The same measure for `CC1CCCCN1C(=O)Cn1c(=O)oc2cc(S(=O)(=O)N3CCCCC3)ccc21` (stereo not drawn): 5.73%. Regarding `CC(=O)c1ccc(N2C(=NC(=O)C(C)C)SC3CS(=O)(=O)CC32)cc1` (stereo not drawn), the inhibition is -3.39%. In the case of `CC(=O)Nc1ccc(C(=O)Nc2nc(-c3cc(C)n(Cc4ccccc4)c3C)cs2)cc1`, the inhibition is 3.86%.

Turning to `O=S(=O)(c1ccc(F)cc1)n1ccc(-c2cnc(-c3ccccc3)s2)n1`, the inhibition is 5.23%. `Cc1cc(C(=O)OCC(=O)NCc2ccco2)c(C)n1-c1ccccc1`: the inhibition is -0.54%. The same measure for `CC(C)n1ncc2c(C(=O)Nc3ccc(CC#N)cc3)cc(C3CC3)nc21`: 0.77%.

The record behind these values is PubChem BioAssay AID2235 (The Scripps Research Institute Molecular Screening Center, 2010).
